Most compounds without a hit are left out; they make up all but 3.9% or so of the library.
PrPC surface inh – inhibitors of human cell surface prion protein PrPC, primary screen, cell-based, TR-FRET | Major prion protein (Homo sapiens), P04156 | TR-FRET read-out | inhibition, % at 13.8 µM | 370,000 tested, 0.43% active; in the data active = inhibition above about 24%
Mtb FBA inh – Mtb FBA enzyme inhibitors, primary screen, biochemical, fluorescence, strain H37Rv. 360,000 tested, 2.3% active. inhibition, % at 1 µM. AID 588726, 2011. Fructose-bisphosphate aldolase (Mycobacterium tuberculosis (strain ATCC 25618 / H37Rv)), …. purified M. tuberculosis FBA, fluorescence read-out
Target sequence (P9WQA3 whole entry, looked up): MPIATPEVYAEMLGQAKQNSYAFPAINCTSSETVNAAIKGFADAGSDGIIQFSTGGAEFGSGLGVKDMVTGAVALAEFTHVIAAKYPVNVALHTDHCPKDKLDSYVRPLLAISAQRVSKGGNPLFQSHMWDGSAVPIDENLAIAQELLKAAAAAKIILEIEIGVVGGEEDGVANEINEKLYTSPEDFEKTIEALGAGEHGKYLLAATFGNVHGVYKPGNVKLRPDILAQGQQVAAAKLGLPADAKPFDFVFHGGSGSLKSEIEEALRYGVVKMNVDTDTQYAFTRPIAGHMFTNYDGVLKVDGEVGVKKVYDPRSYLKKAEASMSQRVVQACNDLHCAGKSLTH
3CLpro inhibitor – SARS-CoV 3CLpro protease inhibitors, primary screen, biochemical, quenched FRET | Replicase polyprotein 1ab (Severe acute respiratory syndrome coronavirus), P0C6X7 | recombinant SARS-CoV 3CLpro, quenched FRET peptide cleavage | inhibition, % at 6 µM | 290,000 tested, 0.14% active; in the data active = inhibition above about 12%
GDH-TPI counter-1 – GDH-TPI coupling enzyme inhibitors, primary screen, artefact control for M. tuberculosis FBA inhibitor project, biochemical, absorbance, full deck; AID 588335, 2011; inhibition, % at 4.8 µM; 360,000 tested, 1.2% active; GDH-TPI coupled enzyme counterscreen, NADH absorbance; in the data active = inhibition above about 30%
Vc quorum ag – inducers of Vibrio cholerae quorum light production without autoinducers, primary screen, BH1578 luxS cqsA deficient, single point; 350,000 tested, 0.16% active; AID 588436, 2011; activation, % at 18.7 µM; V. cholerae BH1578 lux reporter, luminescence, 6 h; in the data active = activation mostly above about 9.7%, no sharp cut-off
Mtb FBA inh conf – M. tuberculosis aldolase blockers, biochemical, fluorescence, strain H37Rv, confirmation. shares compounds with Mtb FBA inh. purified M. tuberculosis FBA, fluorescence read-out. inhibition, % at 1 µM. 5,600 tested, 78% active
GDH-TPI counter-2 – GDH-TPI coupling enzyme inhibitors, artefact control for M. tuberculosis FBA inhibitor project, biochemical, fluorescence, high throughput | shares compounds with Mtb FBA inh | GDH-TPI coupled enzyme counterscreen | inhibition, % at 1 µM | 5,600 tested, 81% active | AID 652141, 2013; in the data active = inhibition above about 10%
GDH-TPI DR – GDH-TPI coupling enzyme inhibitors, dose response, artefact control for M. tuberculosis FBA inhibitor project, biochemical, fluorescence, IC50; IC50, µM; shares compounds with Mtb FBA inh; 170 tested, 79% active; GDH-TPI coupled enzyme assay, artifact counterscreen; call rule not given here
Each line names hits and unclear results; the compound was inactive in the other large screens (follow-up assays come after a bar, where shown). Rule as the data show it, unless noted: active = inhibition above about 27%; inactive = the rest.

COC(=O)C1CCCN(C(=O)C2CCN(S(=O)(=O)c3cccs3)CC2)C1 (centres undefined)	none (no result: Mtb FBA inh, 3CLpro inhibitor, GDH-TPI counter-1, Vc quorum ag)
Nc1nonc1-n1nnc(C(=O)N/N=C/c2cccc(Cl)c2)c1-c1cccs1	none
COc1ccc(N/C=C(\C#N)c2nc3ccccc3n2C)c(OC)c1	none
O=C(O)C(Oc1ccc2c(c1)oc(=O)c1ccccc12)c1ccccc1 (centres undefined)	Mtb FBA inh 92 | Mtb FBA inh conf 37 | GDH-TPI counter-2 30
Cc1cc(-c2nc3ccccc3o2)c2ccccc2n1	Mtb FBA inh 34 | Mtb FBA inh conf inactive | GDH-TPI counter-2 inactive | GDH-TPI DR 5.7
Cc1ccccc1CN1C(=O)CN(S(C)(=O)=O)CC1(C)C(=O)Nc1c(C)cccc1C (centres undefined)	none (no result: Mtb FBA inh, 3CLpro inhibitor, GDH-TPI counter-1, Vc quorum ag)
Cc1cccc(C2Nc3ccccc3C(=O)N2c2ccc(F)cc2)n1 (centres undefined)	Mtb FBA inh 49 | Mtb FBA inh conf inactive | GDH-TPI counter-2 inactive
O=C(NC1CCCCC1)N1Cc2cc(-c3cccc(F)c3)ccc2-n2nncc2C1	none (no result: 3CLpro inhibitor, GDH-TPI counter-1, Vc quorum ag)
CC1CCc2nc(/C(C#N)=C/c3ccncc3)sc2C1 (centres undefined)	Mtb FBA inh 28 | Mtb FBA inh conf inactive | GDH-TPI counter-2 inactive
COCCCNc1ncnc2c1sc1nc(-c3ccco3)c3c(c12)CC(C)(C)OC3	Mtb FBA inh 39, GDH-TPI counter-1 39 | Mtb FBA inh conf 98 | GDH-TPI counter-2 94
CN(C(=O)OC(C)(C)C)c1ccc(-c2nc3ccccc3s2)cc1	Mtb FBA inh 44.9 (no result: 3CLpro inhibitor) | Mtb FBA inh conf active | GDH-TPI counter-2 active
Clc1ccc(-c2nnc(-c3ccco3)o2)cc1	Mtb FBA inh 72 | Mtb FBA inh conf active | GDH-TPI counter-2 active
O=C(OCc1cn(Cc2ccccc2F)nn1)N1CCCC1	none (no result: Mtb FBA inh, 3CLpro inhibitor, GDH-TPI counter-1, Vc quorum ag)
COc1ccc(C2N(C(=O)N(C)C)CCN2S(=O)(=O)c2ccc(OC)cc2)cc1 (centres undefined)	none
O=C(NCCc1ccccc1)OCc1cn(Cc2cc(F)cc(F)c2)nn1	none (no result: Mtb FBA inh, 3CLpro inhibitor, GDH-TPI counter-1, Vc quorum ag)
CCOC(=O)CC(=O)CSc1nc2c(cc1C#N)CCC2	Mtb FBA inh 31 | Mtb FBA inh conf 80 | GDH-TPI counter-2 65
COc1ccc(-c2nc(C#N)c(N3CC(C)OC(C)C3)o2)cc1OC (centres undefined)	Mtb FBA inh 61 | Mtb FBA inh conf 98 | GDH-TPI counter-2 85
Cc1ccc(/C=N/NC(=O)c2cccc(S(=O)(=O)N3CCOCC3)c2)o1	none
O=C(CSc1nnc(Nc2ccccc2)s1)NN1C(=O)NC2(CCCCC2)C1=O	none
O=S(=O)(NCc1ccccc1)c1ccc(-c2cnc(C3CC3)o2)cc1	Mtb FBA inh 27 | Mtb FBA inh conf active | GDH-TPI counter-2 158
CCOC(=O)c1ccc(Oc2coc3cc(O)ccc3c2=O)cc1	Mtb FBA inh 28 | Mtb FBA inh conf 161 | GDH-TPI counter-2 123
COc1ccc(/C=C/c2ccncc2)cc1	none
CCCc1cc(=O)oc2c(C)c(OCc3nn[nH]n3)ccc12	Mtb FBA inh 50.2 | Mtb FBA inh conf inactive | GDH-TPI counter-2 inactive
O=c1c2c(nc3n1CCS3)c1cc(F)ccc1n2Cc1cc(=O)n2cc(Cl)ccc2n1	none (no result: PrPC surface inh, Mtb FBA inh, GDH-TPI counter-1, Vc quorum ag)
Cc1ccc(CCNC(=O)Cn2ccc3cc(S(=O)(=O)N4CCCC4)ccc32)cc1	Mtb FBA inh 83.9 | Mtb FBA inh conf 44.5 | GDH-TPI counter-2 27.1
CCc1cc(=O)oc2cc(C)cc(OC(C)C(=O)NCCN3CCOCC3)c12 (centres undefined)	Mtb FBA inh 44 | Mtb FBA inh conf inactive | GDH-TPI counter-2 inactive
C/C(=N/Nc1ncc(Br)cn1)c1ccc(Br)cc1	none
C[C@H]1COc2cc(Br)ccc2S(=O)(=O)N1Cc1cn(Cc2ccccc2)nn1	none (no result: Mtb FBA inh, 3CLpro inhibitor, GDH-TPI counter-1, Vc quorum ag)
COc1cc(/C=N/Nc2nc3ccccc3[nH]2)cc(OC)c1O	none
CCN(CC)CCOc1cc2c(nn1)Oc1ccccc1N2C	Mtb FBA inh 56 | Mtb FBA inh conf 164 | GDH-TPI counter-2 154
O=C(CSc1ncnc2sc3c(c12)CCCC3)c1ccccc1	none
CCOC(=O)c1nn(-c2ccc(Cl)cc2)c2nc(CC)c(C#N)c(=O)n12	Mtb FBA inh 37 | Mtb FBA inh conf inactive | GDH-TPI counter-2 inactive
Cc1ccc(CNC(=O)C2CCN(S(=O)(=O)c3c(C)noc3/C=C/N(C)C)CC2)cc1	none
CC1=CC2=NC(=O)CC(C)(C(=O)N(CC(=O)NC3CCCC3)c3cc(C)cc(C)c3)N2C=C1 (centres undefined)	Mtb FBA inh 56.9 | Mtb FBA inh conf active | GDH-TPI counter-2 active
CC1=CC(C#N)(C#N)C(C#N)(C#N)C(c2ccccc2)N1 (centres undefined)	none (no result: PrPC surface inh, Mtb FBA inh, GDH-TPI counter-1, Vc quorum ag)
COc1ccccc1N1CCN(Cc2ccccc2)CC1	none
Cc1nc2c(C(=O)N3CCN(c4ccccn4)CC3)cnn2c(C)c1Cc1cccc(Cl)c1	none
COC(=O)C1=CN(Cc2ccc(F)cc2)C=C(C(=O)OC)C1c1ccc(O)c(OC)c1	none
CCOC(=O)Nc1ccc2c(COC(=O)CN(C)S(=O)(=O)c3ccc(C)cc3)cc(=O)oc2c1	Mtb FBA inh 79 (no result: 3CLpro inhibitor) | Mtb FBA inh conf 41 | GDH-TPI counter-2 23
CC1=CC2=NC(=O)CC(C)(C(=O)N(CC(=O)NC(C)(C)C)Cc3cccs3)N2C=C1 (centres undefined)	Mtb FBA inh 101.0 | Mtb FBA inh conf 148.9 | GDH-TPI counter-2 125.0
Cc1cc(F)ccc1NCC(=O)Nc1ccccc1Br	Mtb FBA inh 50 | Mtb FBA inh conf 47 | GDH-TPI counter-2 39
CCCN1C(=O)c2ccccc2NC1c1ccc(OC)c(CSc2ccccn2)c1 (centres undefined)	Mtb FBA inh 56 | Mtb FBA inh conf 140 | GDH-TPI counter-2 105
CC(=O)NC(C)(c1ccccc1)c1nc(-c2cccc(C(F)(F)F)c2)cs1 (centres undefined)	none (no result: 3CLpro inhibitor)
CCCCN(CC)CCNC(=O)c1cc2c(-c3ccccc3F)nn(C)c2s1	Mtb FBA inh 46 | Mtb FBA inh conf 47 | GDH-TPI counter-2 35
